Where “and” joins values, the source holds several entries; their conditions need not be identical. Identical values can stand only once. Inconclusive results are not listed. Where a call stands in place of a potency, no number is given. Where a structure was tested more than once in an assay, its records may differ in their call. Calls of active or inactive are those of the source. Unless noted, the call rests on the fitted dose curve; in most records, active means well fitted curve in the direction sought with a large enough effect; inconclusive means small, poorly fitted or top-dose-only effect, or another doubt; inactive means no such curve, though single readings can be large; an effect the other way counts as inactive or inconclusive.
Legend:
[1] = Cell Viability - BJ (AID 421; calls by dose curve;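 further: potency means the concentration at half of the fitted maximal effect; cells exposed to compound for 40 hours at 37 °C before readout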); details: BJ fibroblast viability, qHTS
Outline: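 Quantitative HTS: ATP depletion in BJ cells after 40 hr compound exposure in complete culture medium, detected with CellTiter-Glo; AC50 from standard Hill fits.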

[2] = Cell Viability - Hek293 (AID 427;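 active means compounds whose dose-response curve shows a full or clear partial loss of cell viability, called from curve shape rather than a numeric limit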;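 further: potency means the concentration at half of the fitted maximal effect; cells exposed to compound for 40 hours at 37 °C before reading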); details: qHTS
Outline: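 AC50 values derive from Hill-modelled concentration-response of ATP-based luminescence, normalized between DMSO-only and 100 uM tamoxifen controls. Cells were exposed in complete culture medium for 40 hr at 37 °C before detection.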

[3] = Cell Viability - HepG2 (AID 433; calls by dose curve;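 further: potency means the concentration at half of the fitted maximal effect; potency for ATP loss meaning cytotoxicity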); details: qHTS
Outline: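 HepG2 hepatocellular carcinoma cells (1500/well) were treated with compounds for 40 h at 37 °C in complete medium; intracellular ATP was read by CellTiter-Glo luminescence. Data were normalized to DMSO and 100 uM tamoxifen, and AC50 came from Hill fits.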

[4] = Cell Viability - MRC5 (AID 434; calls by dose curve;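 further: potency means the concentration at half of the fitted maximal effect; potency reflects cytotoxicity seen as loss of intracellular ATP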); details: MRC5 lung fibroblast viability, qHTS
Outline: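 MRC5 normal human lung fibroblasts (1500/well) were treated with compounds for 40 hr at 37 °C in complete medium, and viable cells were measured as intracellular ATP by CellTiter-Glo luminescence. AC50 came from Hill fits, normalized to DMSO and 100 uM tamoxifen.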

[5] = Cell Viability - SK-N-SH (AID 435; calls by dose curve;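 further: potency means the concentration at half of the fitted maximal effect; compound exposure lasted 40 h at 37 °C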); details: SK-N-SH neuroblastoma cell viability qHTS
Outline: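 SK-N-SH human neuroblastoma cells (1500/well) were exposed to compounds in complete medium for 40 h at 37 °C, and intracellular ATP was then measured by CellTiter-Glo luminescence. AC50 was taken from Hill fits, normalized to DMSO and 100 uM tamoxifen.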

[6] = biological target: Mitogen-activated protein kinase 10 (Mus musculus) (UniProt Q61831); assay: JNK3 AlphaScreen Assay (AID 530; active means well fitted curve in either direction with a large enough effect, not every such curve was filed as active;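 further: kinase came from lysate of stimulated human HepG2 cells; signal reports phosphorylation of biotinylated GST-cJun 1-79 at Ser73 with 10 µM ATP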); details: JNK3 lysate, c-Jun phosphorylation; series mostly up to 57.1 µM
Outline: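 Inhibitors reduce antibody binding to phosphorylated biotin-cJun, lowering AlphaScreen luminescence. Lysates from HepG2 cells pre-activated by IL-1beta plus TNF-alpha supplied JNK3; compounds were titrated.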

[7] = Cell Viability - N2a (AID 540); details: N2a mouse neuroblastoma cell viability; series mostly up to 92.2 µM; further: nearly all actives have a fitted effect of over 45% in size
Outline: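 Mouse neuroblastoma N2a cells, 1500/well, exposed to compounds 40 h at 37 °C in complete medium. Viability measured as cellular ATP by CellTiter-Glo luminescence; AC50 from Hill fits of concentration-response.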

[8] = Cell Viability - HUV-EC-C (AID 542); details: HUV-EC-C endothelial cell viability, qHTS; series mostly up to 92.2 µM; further: nearly all actives have a fitted effect of over 35% in size
Outline: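 HUV-EC-C human vascular endothelial cells, 1000/well, exposed to compound for 40 hr at 37 °C in complete medium. Intracellular ATP was read by CellTiter-Glo luminescence. AC50 came from Hill-equation fits of concentration-response data.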

[9] = Cell Viability - H-4-II-E (AID 543); details: H-4-II-E rat hepatoma viability; series mostly up to 92.2 µM; further: nearly all actives have a fitted effect of over 35% in size; further: potency means the concentration at half of the fitted maximal effect
Outline: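 Rat hepatoma H-4-II-E cells, 1500 per well, treated 40 h at 37 °C in complete medium. Cellular ATP read by CellTiter-Glo luminescence; AC50 from Hill fits of concentration-response.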

[10] = Cell Viability - SH-SY5Y (AID 544); details: SH-SY5Y neuroblastoma cell viability; series mostly up to 92.2 µM; further: nearly all actives have a fitted effect of over 55% in size
Outline: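 SH-SY5Y human neuroblastoma cells (1500/well) incubated 5 h, then compound-treated 40 h at 37 °C in complete medium. Viability read as intracellular ATP by CellTiter-Glo luminescence after 20 min; AC50 from Hill-equation fits of qHTS concentration-response.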

[11] = Cell Viability - Mesenchymal (AID 546); details: mesenchymal cells viability, qHTS; series mostly up to 91.7 µM;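 further: cells exposed to compound for 40 hours before reading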
Outline: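 Normal human renal glomerulus-derived kidney mesenchymal cells, 1000 per well in complete medium, were treated with compounds for 40 hr at 37 °C. Viability was read as intracellular ATP by CellTiter-Glo luminescence; AC50 values came from Hill-equation fits of qHTS concentration-response data.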

[12] = Cellular Toxicity (caspase-3) HepG2 (AID 654); details: HepG2 caspase-3 activation, luminescence, 0% = DMSO only, 100% = tamoxifen; series mostly up to 92.2 µM;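 further: cells exposed to compound for 16 hours before reading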
Outline: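 HepG2 cells (1500/well) were treated 16 h at 37 °C in complete medium, then caspase 3/7 activity was read by Caspase-Glo luminescence. Data were normalized to DMSO and 100 uM tamoxifen; AC50 came from Hill-equation fits of qHTS concentration-response.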

[13] = biological target: Glucocorticoid receptor (Homo sapiens) (UniProt P04150); assay: GR-GFP Redistribution (AID 450;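 active means compounds whose dose series gives a full or clear partial fitted curve of increased nuclear translocation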; further: potency means the concentration at half of the fitted maximal effect); details: U2OS GR-GFP nuclear translocation, laser cytometry, 2 h
Sequence of Glucocorticoid receptor (Homo sapiens) (P04150 whole entry, looked up, the tested form may be a part): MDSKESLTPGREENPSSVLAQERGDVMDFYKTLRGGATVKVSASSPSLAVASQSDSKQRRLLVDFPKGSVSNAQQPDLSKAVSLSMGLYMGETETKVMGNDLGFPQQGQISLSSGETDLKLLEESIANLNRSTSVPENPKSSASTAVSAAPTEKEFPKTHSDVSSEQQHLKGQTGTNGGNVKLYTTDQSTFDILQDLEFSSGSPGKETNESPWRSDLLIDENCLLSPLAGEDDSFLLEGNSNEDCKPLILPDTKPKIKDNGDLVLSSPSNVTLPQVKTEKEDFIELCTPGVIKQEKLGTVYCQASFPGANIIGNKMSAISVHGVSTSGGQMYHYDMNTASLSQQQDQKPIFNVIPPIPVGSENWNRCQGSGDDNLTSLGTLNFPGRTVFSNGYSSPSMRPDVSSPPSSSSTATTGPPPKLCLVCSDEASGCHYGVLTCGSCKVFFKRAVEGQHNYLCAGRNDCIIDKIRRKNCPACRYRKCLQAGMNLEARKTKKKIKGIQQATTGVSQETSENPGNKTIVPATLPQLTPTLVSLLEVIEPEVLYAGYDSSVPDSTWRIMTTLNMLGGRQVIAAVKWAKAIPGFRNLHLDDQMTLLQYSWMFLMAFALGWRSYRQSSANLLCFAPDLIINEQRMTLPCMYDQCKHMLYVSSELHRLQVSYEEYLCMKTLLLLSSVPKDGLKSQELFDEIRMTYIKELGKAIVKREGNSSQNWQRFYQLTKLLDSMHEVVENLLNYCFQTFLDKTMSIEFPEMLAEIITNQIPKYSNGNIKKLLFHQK

[14] = biological target: Glucocorticoid receptor (Homo sapiens) (UniProt P04150); assay: GR-EFC Redistribution (AID 451; calls by dose curve; further: potency means the concentration at half of the fitted maximal effect); details: CHO-K1 GR-EFC translocation, beta-gal luminescence, 2 h
Outline: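 CHO-K1 cells stably expressing nuclear-localized β-gal enzyme acceptor and GR fused C-terminally to the enzyme donor fragment; ligand-driven nuclear translocation restores β-gal by complementation. Compounds titrated up to 46 uM final, 2 h at 37 °C; luminescence read.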

[15] = biological target: 3',5'-cyclic-AMP phosphodiesterase 4B (Homo sapiens) (UniProt Q07343); assay: qHTS Assay for Inhibitors of PDE-IV (AID 607; active means well fitted activation curve with a large enough effect in the main read-out, with a control signal flat, not every such curve was filed as active); details: HEK293 ACTOne CNG channel cells, membrane potential fluorescence; series mostly up to 22.9 µM
Sequence of 3',5'-cyclic-AMP phosphodiesterase 4B (Homo sapiens) (Q07343 whole entry, looked up): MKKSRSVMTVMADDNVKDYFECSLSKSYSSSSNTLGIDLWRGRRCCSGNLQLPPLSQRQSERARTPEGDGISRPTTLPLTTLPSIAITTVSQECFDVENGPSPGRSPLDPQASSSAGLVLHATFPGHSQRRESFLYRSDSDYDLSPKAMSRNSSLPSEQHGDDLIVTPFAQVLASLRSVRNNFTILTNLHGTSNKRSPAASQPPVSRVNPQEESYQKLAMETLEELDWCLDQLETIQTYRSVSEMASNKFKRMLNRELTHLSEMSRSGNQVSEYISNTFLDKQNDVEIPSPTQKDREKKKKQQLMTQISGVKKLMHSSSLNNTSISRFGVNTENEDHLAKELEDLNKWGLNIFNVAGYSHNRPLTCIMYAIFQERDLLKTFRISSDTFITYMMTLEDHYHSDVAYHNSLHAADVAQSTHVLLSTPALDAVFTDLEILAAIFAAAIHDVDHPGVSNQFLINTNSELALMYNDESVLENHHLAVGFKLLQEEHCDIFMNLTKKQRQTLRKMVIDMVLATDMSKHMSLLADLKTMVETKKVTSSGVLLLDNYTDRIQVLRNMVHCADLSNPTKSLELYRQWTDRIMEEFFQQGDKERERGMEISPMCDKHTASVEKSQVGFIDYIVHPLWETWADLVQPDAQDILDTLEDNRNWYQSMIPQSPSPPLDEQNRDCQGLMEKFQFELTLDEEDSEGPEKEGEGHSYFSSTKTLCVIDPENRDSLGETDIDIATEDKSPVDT
Outline: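 Live HEK293 cells with a modified cyclic nucleotide-gated (CNG) channel report intracellular cAMP via membrane-potential dye fluorescence (ex 535/em 590 nm). Endogenous PDE-IV was targeted. Compounds were tested at up to 22.9 uM final; RO 20-1724 100 uM served as control.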

[16] = Cell Viability - NIH 3T3 (AID 541); details: NIH 3T3 cell viability, qHTS; at 92.2 µM (top of the series); further: nearly all actives have a fitted effect of over 25% in size
Outline: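 Mouse NIH 3T3 fibroblasts, 1000 cells/well, rested 5 hr at 37 °C, then exposed to compound for 40 hr at 37 °C in complete medium. Viability read as intracellular ATP by CellTiter-Glo luminescence; AC50 from Hill-equation fits of concentration-response data.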

[17] = AP1 Signaling Pathway (AID 357; active means well fitted curve in either direction with a large enough effect, not every such curve was filed as active;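 further: ME-180 reporter cells stimulated with EGF at its EC50 level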); details: ME-180 AP-1-bla reporter, EGF-induced, beta-lactamase ratio, 5 h; series mostly up to 17.2 µM
Outline: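 AP-1-bla ME-180 cells, Opti-MEM + 0.5% dialyzed FBS, plated overnight 37 °C. Cpd titration + EC50 EGF, 5 h 37 °C. CCF4 2.5 h RT; ex 405, em 460/530 ratio → %activity, AC50.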

[18] = NFAT Signaling Pathway (AID 444; active means well fitted curve in either direction with a large enough effect, not every such curve was filed as active;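 further: carbachol stimulus at about its EC50 of 1 µM final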); details: Jurkat NFAT-bla M1, carbachol, beta-lactamase ratio, 5 h
Outline: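 Jurkat cells carrying an NFAT-driven β-lactamase reporter and co-transfected muscarinic M1 receptor were treated with compound plus carbachol (1 uM final, an EC50 level) for 5 h at 37 °C. CCF4 loading followed for 1 h at RT; 460/530 nm ratio gave %activity.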

[19] = Stat Signaling Pathway (AID 446; active means well fitted curve in either direction with a large enough effect, not every such curve was filed as active;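 further: ME-180 cervical cancer cells given 40 pM IL-6 alongside compound; SIE-controlled beta-lactamase reporter measured as 460/530 nm FRET emission ratio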); details: ME-180 (cervical carcinoma) SIE beta-lactamase reporter, IL-6 stimulated, 5 h; series mostly up to 17.2 µM
Outline: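 IL-6/STAT signaling read in ME-180 cells via an SIE beta-lactamase reporter. Stimulus was 40 pM IL-6 (its AC50) for 5 hrs, so both activation and inhibition register.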

[20] = biological target: Cytochrome P450 1A2 (Homo sapiens) (UniProt P05177); assay: p450-cyp1a2 (AID 410; calls by dose curve; further: potency means the concentration at half of the fitted maximal effect); details: recombinant CYP1A2, luciferin-ME demethylation, luminescence; series mostly up to 57 µM
Sequence of Cytochrome P450 1A2 (Homo sapiens) (P05177 whole entry, looked up): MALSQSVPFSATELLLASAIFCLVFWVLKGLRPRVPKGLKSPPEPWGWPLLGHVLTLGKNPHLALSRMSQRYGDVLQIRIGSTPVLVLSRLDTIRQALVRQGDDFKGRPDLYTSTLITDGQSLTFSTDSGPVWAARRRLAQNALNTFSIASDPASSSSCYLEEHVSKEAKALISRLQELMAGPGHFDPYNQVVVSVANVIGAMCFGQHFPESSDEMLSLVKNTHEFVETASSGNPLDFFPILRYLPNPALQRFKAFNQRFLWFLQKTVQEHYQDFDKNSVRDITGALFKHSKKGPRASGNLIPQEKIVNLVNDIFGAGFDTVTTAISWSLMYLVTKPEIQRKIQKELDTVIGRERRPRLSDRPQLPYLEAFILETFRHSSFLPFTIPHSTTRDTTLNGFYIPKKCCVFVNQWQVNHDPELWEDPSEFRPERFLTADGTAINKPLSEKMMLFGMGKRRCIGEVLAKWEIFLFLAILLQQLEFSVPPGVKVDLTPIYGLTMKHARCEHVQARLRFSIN
Outline: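 20nM CYP1A2 with 100uM Luciferin-ME (at Km) in 100mM KPO4; compound preincubated 10 min, NADPH regeneration added, 60 min at room temperature. Luciferin quantified by luminescence after detection reagent; normalized to 57 uM furafylline.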

C[C@]1(O)CC[C@H]2[C@@H]3CCC4=CC(=O)CC[C@]4(C)[C@@]3(F)[C@@H](O)C[C@@]21C
Potency [1]: > 92 µM (inactive)
Potency [2]: > 92 µM (inactive)
Potency [3]: > 92 µM (inactive)
Potency [4]: > 92 µM (inactive)
Potency [5]: > 92 µM (inactive)
outcome [6]: inactive
outcome [7]: inactive
Potency [8]: inactive
Potency [9]: inactive
Potency [10]: inactive
outcome [11]: inactive
outcome [12]: inactive

C=CCN1C[C@H](C)N([C@H](c2ccc(C(=O)N(CC)CC)cc2)c2cccc(OC)c2)C[C@H]1C
Potency [13]: > 46 µM (inactive)
Potency [14]: > 46 µM (inactive)
outcome [6]: inactive
outcome [15]: inactive

C[C@]12CCC(=O)C=C1CC[C@@H]1[C@@H]2CC[C@@]2(C)[C@H]1CC[C@]2(C)O
Potency [1]: > 92 µM (inactive)
Potency [3]: > 92 µM (inactive)
Potency [4]: > 92 µM (inactive)
outcome [6]: inactive
activity change, negative = cytotoxicity [16]: -123% (active)
Potency [8]: inactive
outcome [11]: inactive
outcome [12]: inactive

C[C@]12CCC(=O)C=C1CC[C@@H]1[C@@H]2CC[C@]2(C)C(=O)CC[C@@H]12
outcome [17]: inactive
Potency [1]: > 92 µM (inactive)
Potency [2]: 36.7 µM (active)
Potency [3]: > 92 µM (inactive)
Potency [4]: > 92 µM (inactive)
Potency [5]: > 92 µM (inactive)
activity change, negative = inhibition ([18]; at 17.2 µM (top of the series)): 7.44% (inactive)
outcome [19]: inactive
outcome [6]: inactive
outcome [7]: inactive
activity change, negative = cytotoxicity [16]: -137% (active) and -117% (active)
Potency [8]: inactive
Potency [9]: 25.1 µM (active)
Potency [10]: inactive
outcome [11]: inactive
outcome [12]: inactive

COP(=S)(OC)Oc1ccc(SC)c(C)c1
Potency [1]: > 92 µM (inactive)
Potency [2]: > 92 µM (inactive)
Potency [3]: > 92 µM (inactive)
Potency [4]: > 92 µM (inactive)
Potency [5]: > 92 µM (inactive)
outcome [7]: inactive
activity change, negative = cytotoxicity [16]: -11.1% (inactive)
Potency [8]: inactive
Potency [9]: inactive
Potency [10]: inactive
outcome [11]: inactive
outcome [12]: inactive

O=C(CCCN1CCC2(CC1)C(=O)NCN2c1ccccc1)c1ccc(F)cc1
outcome [17]: inactive
Potency [20]: inactive and 25.1 µM (active)
activity change, negative = inhibition ([18]; at 17.2 µM (top of the series)): -4.55% (inactive)
activity change, negative = inhibition ([18]; at 38 µM (top of the series)): 10.5% (inactive)
Potency [13]: > 46 µM (inactive) and > 20.6 µM (inactive)
Potency [14]: > 46 µM (inactive) and > 20.6 µM (inactive)
outcome [6]: inactive
outcome [15]: inactive

O=c1[nH]oc2c1CCNC2
outcome [17]: inactive
Potency [20]: inactive
activity change, negative = inhibition ([18]; at 17.2 µM (top of the series)): -9.07% (inactive)
activity change, negative = inhibition ([18]; at 38 µM (top of the series)): 9.6% (inactive)
outcome [19]: inactive
Potency [13]: > 46 µM (inactive) and > 20.6 µM (inactive)
Potency [14]: > 46 µM (inactive) and > 20.6 µM (inactive)
outcome [6]: inactive
outcome [15]: inactive

C#C[C@]1(O)CC[C@H]2[C@@H]3CCC4=CC(=O)CC[C@]4(C)[C@H]3CC[C@@]21C
outcome [17]: inactive
activity change, negative = inhibition ([18]; at 17.2 µM (top of the series)): 2.09% (inactive)
outcome [19]: inactive
Potency [13]: 0.338 µM (active)

Source: PubChem BioAssay (NCATS)
